# Most compounds without a hit are left out; they make up all but 21% or so of the library.
# ClpP mod = qHTS Assay for Activators of ClpP | purified B. subtilis ClpP, FRET peptide cleavage, 20 min | Potency, µM (top dose mostly 57.5 µM), for inactives: top-dose activity change, negative = active | hit rate 1.9% among 340,000 | AID 651965, 2013; active = well fitted falling curve with a large enough effect; inconclusive = small, poorly fitted or top-dose-only effect; inactive = no such curve, though single readings can be large or run the other way; note: potency is the fitted concentration of half-maximal effect; the source files actives as falling curves though it sought activators and does not explain the sign; nearly all actives have a fitted effect of over 65% in size
# Target sequence (P80244 whole entry, looked up): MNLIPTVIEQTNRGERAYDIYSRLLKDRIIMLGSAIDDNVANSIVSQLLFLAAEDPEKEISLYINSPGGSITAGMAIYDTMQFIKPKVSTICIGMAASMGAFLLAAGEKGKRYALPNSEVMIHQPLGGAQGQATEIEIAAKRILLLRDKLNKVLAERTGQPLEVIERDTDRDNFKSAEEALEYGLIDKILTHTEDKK
#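 Buffer: 100 mM Tris/HCl pH8, 100 mM KCl, 0.05% low protease BSA, 2.5% glycerol, 0.01% Tween-20. ClpP 10 microg/mL final; 20 min RT; delta FRET normalized to ADEP and DMSO controls.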
# DRD3 antagonist = antagonists of human D3 dopamine receptor | P35462 | hit rate 2.5% among 360,000 | max response, negative = inhibition, % | D3R cells, DiscoveRx beta-arrestin luminescence, antagonist mode; hits give low values; in the data active = max response below about -50%; inconclusive = no clear call, values can overlap the other calls; note: % is set by controls: 0 for no effect and ±100 for the full control effect
# Target sequence (P35462 whole entry, looked up): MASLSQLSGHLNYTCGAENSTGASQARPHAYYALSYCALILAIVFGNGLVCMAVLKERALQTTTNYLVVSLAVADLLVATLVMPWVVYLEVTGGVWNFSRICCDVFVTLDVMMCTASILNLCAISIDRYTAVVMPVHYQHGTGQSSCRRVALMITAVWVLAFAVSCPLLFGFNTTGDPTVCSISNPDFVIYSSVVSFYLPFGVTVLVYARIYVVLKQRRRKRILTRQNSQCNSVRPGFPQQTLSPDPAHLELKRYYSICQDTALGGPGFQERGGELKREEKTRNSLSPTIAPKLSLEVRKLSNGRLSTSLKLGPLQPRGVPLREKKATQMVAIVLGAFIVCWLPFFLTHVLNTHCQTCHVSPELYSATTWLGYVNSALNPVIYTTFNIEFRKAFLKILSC
#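 Cells expressing the human receptor were seeded at 1500 cells/well, incubated overnight at 37 degrees C in 5% CO2, then exposed to library compounds with dopamine controls for 90 minutes at 37 degrees C before luminescent detection.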
# D3 ag = agonists of human D3 dopamine receptor | AID 652048 | max activation, % | D3R DiscoveRx beta-arrestin cells, luminescence, 90 min | P35462 | hit rate 0.58% among 410,000; in the data active = max activation above about 30%; note: 0% is about no effect
#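 Cells at 1500/well, incubated overnight, then treated with pinned compounds (dopamine as control) for 90 min at 37 degrees C. DiscoveRx reagent added for 30 - 60 minutes at room temperature; luminescence read.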
# IL-1B inflam inh = inhibitors of inflammasome signaling (IL-1 beta secretion). THP-1 LPS/ATP IL-1B secretion, AlphaLISA, 16 h; hits give low values. activity change, % at 57.5 µM. hit rate 4.7% among 360,000. AID 743279; in the data active = activity change below about -50%; inconclusive = mostly about -30% to -49%; note: % is set by controls: 0 for no effect and ±100 for the full control effect
#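 THP-1 cells pretreated 1 hr with compounds (up to 57.5 uM final), then stimulated with LPS (250 ng/mL final) plus ATP (1.25 mM final); secreted IL-1B measured by AlphaLISA after 16 hr, decreased signal indicating inhibition.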
# TDP1 cell CPT = DT40-hTDP1 cell growth loss with CPT; chicken DT40 Tdp1-/-;hTDP1 cells + 20 nM CPT, ATP luminescence, 48 h; Potency, µM (series often up to 46.2 µM), inactives show at the highest dose activity change, negative = growth inhibition, most hits filed as inhibitors; hit rate 12% among 420,000; AID 686979; note: potency is the fitted concentration of half-maximal effect; % is set by controls: 0 for no effect and ±100 for the full control effect; nearly all actives have a fitted effect of over 55% in size
#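 Chicken DT40 Tdp1-/- cells complemented with human TDP1, 400 cells/well, exposed to compounds plus 20 nM camptothecin for at least 48 h at 37 C; viability read as ATP content by CellTiter-Glo luminescence.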
# DT40 TDP1 no CPT = qHTS for Inhibitors of human tyrosyl-DNA phosphodiesterase 1 (TDP1): qHTS in cells in absence of CPT; DT40 Tdp1-/- hTDP1 cells, no CPT, ATP luminescence, 48 h; Potency, µM (series often up to 46.2 µM), inactives show at the highest dose activity change, negative = growth inhibition, usual class: inhibitors; hit rate 15% among 420,000; note: potency is the fitted concentration of half-maximal effect; % is set by controls: 0 for no effect and ±100 for the full control effect; nearly all actives have a fitted effect of over 55% in size
#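 Growth kinetics read by CellTiter-Glo luminescence after ≥48 hr at 37 °C. Cells: DT40 Tdp1-/- stably carrying human TDP1, 400 per well, compound exposure in the absence of CPT (DMSO vehicle).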
# An asterisk follows results filed as active; i = inactive; u = inconclusive; x = not tested or not shown. Unless noted, calls come from the whole dose curve; as a rule, active = well fitted inhibition curve with a large enough effect; inconclusive = small, poorly fitted or top-dose-only effect; inactive = flat fitted curve, though single readings scatter.
SMILES,ClpP mod,DRD3 antagonist,D3 ag,IL-1B inflam inh,TDP1 cell CPT,DT40 TDP1 no CPT
O=S(=O)(Nc1ccccc1)c1ccc(Oc2ncc(C(F)(F)F)cc2Cl)cc1,2%,-63*,-1,34,15µM*,u
COC(=O)C(N)Cc1ccc(O)c(O)c1 (configuration not stated),-2%,-11,4,76,-16%,-10%
CCOC(=O)c1cccnc1SCC(=O)N(CC)c1cccc(C)c1,1%,15,1,1,23µM*,u
Cc1[nH]c2ccccc2c1C(=O)COC(=O)c1nccnc1N,4%,-25,-7,-30,-3%,9%
CCN(CC(=O)NCc1cccs1)C(=O)c1ccc(-c2cccc(C(F)(F)F)c2)o1,x,-13,-6,-80*,u,u
COc1ccc(-c2[nH]ncc2CNC(C)c2ccccc2Cl)cc1F (configuration not stated),-3%,-20,-11,-26,16µM*,23µM*
O=C(C[n+]1ccnc2ccccc21)c1ccc(Cl)cc1,-3%,x,x,x,15%,u
COc1ccc(S(=O)(=O)N2Cc3ccccc3CC2C(=O)Nc2cccc(C)c2)cc1OC (configuration not stated),0%,x,-15,x,u,9.2µM*
Cc1ccc2c(c1)C(c1ccncc1)=NNC(c1ccc(F)cc1)=N2,x,-10,-4,-19,1%,-28%
COc1ccc2oc(=O)c(C(=O)Nc3ccc(C(=O)O)cc3)cc2c1,-4%,x,4,x,5%,5%
O=C(NCc1ccccc1)c1ccc2c(c1)N(Cc1ccc(F)cc1)CCS2,4%,x,-16,x,u,18µM*
CCCCN(CC)C(=O)c1cc2c(=O)n3ccccc3nc2n1C,4%,x,6,x,u,u
CC(C)c1ccccc1OCC(=O)Nc1ccccc1C(=O)N1CCOCC1,2%,42,21,-11,16µM*,16µM*
O=C(c1ccc(S(=O)(=O)N2CCOCC2)cc1)N1CCN(S(=O)(=O)c2ccc(Cl)s2)CC1,1%,19,6,-1,u,16µM*
COc1ccc(C2C(=O)c3ccccc3C2=O)c(OC)c1,-3%,7,0,52,-7%,-7%
Nc1ccc2nc(SCC(=O)N3CCOCC3)sc2c1,x,11,2,36,3%,-21%
CCn1ccc(C(=O)Nc2cccc(Cl)c2)n1,x,-7,13,-4,2%,-14%
Cc1cccc(Cn2c(SCc3ccc(C(=O)NCc4cccs4)cc3)nc3cccnc32)c1,5%,x,-28,x,u,15µM*
Cc1ccc(S(=O)(=O)Nc2cccc3c2O[C@H](CN(C)C(=O)Nc2cccc4ccccc24)[C@H](C)CN([C@H](C)CO)C3=O)cc1,4%,-19,-5,u,21µM*,21µM*
COc1cccc(/C=C/c2nc(C#N)c(NCCc3ccccc3)o2)c1,11%,x,-4,x,u,15µM*
Cc1nnsc1C(=O)NC1CCCc2c1cnn2-c1ccc(F)cc1F (configuration not stated),-1%,16,3,6,6.5µM*,5.8µM*
CCOC(=O)C1CCCN(C(=O)/C=C/c2ccc(Cl)cc2)C1 (configuration not stated),0%,-9,-5,-6,-17%,-23%
Cc1ccc(-n2nc3c(=O)n(CCCC(=O)NCc4ccc(F)cc4)nc(C)c3c2C)cc1,-1%,-20,-13,-8,u,u
COc1ccc(OC)c(CNC(=O)CCCn2nc(C)c3c(C)n(-c4ccc(C)cc4)nc3c2=O)c1,-3%,x,-6,x,23µM*,21µM*
CCN(CC)c1ccc(CN(C(=O)c2cc(=O)c3ccccc3o2)C2CCS(=O)(=O)C2)cc1 (configuration not stated),2%,x,-5,x,16µM*,u
SMILES,ClpP mod,DRD3 antagonist,D3 ag,IL-1B inflam inh,TDP1 cell CPT,DT40 TDP1 no CPT
O=C(NCc1ccco1)Nc1ccc(Br)cc1,-4%,0,1,-10,-19%,u
CC(C)(C)OC(=O)NCCCCCNC(=O)c1nc[nH]c1C(=O)NCC(=O)OCc1ccccc1,-4%,110,27,-9,u,15µM*
Cc1nc(N)sc1N=Nc1ccccc1C(F)(F)F,x,-7,14,-71*,u,u
COc1ccc(-c2coc3c(C(=O)Nc4ccc(OC)nc4)cccc23)c(C)c1,-27%,14,6,-17,18µM*,21µM*
C[C@@H]1CN([C@@H](C)CO)C(=O)c2cc(Br)cnc2O[C@H]1CN(C)C(=O)C1CCCCC1,2%,-24,-6,29,-12%,-19%
Cn1c(=O)oc2cc(S(=O)(=O)NCCC(=O)Nc3ccc(F)c(Cl)c3)ccc21,1%,x,6,x,u,u
COc1ccc(-c2nnc(SCC(N)=O)n2N)cc1,-1%,15,-6,8,-1%,-4%
COc1cc(SC)ccc1C(=O)Nc1nc2ccccc2[nH]1,4%,-3,-4,47,3.7µM*,2.1µM*
Cc1ccc2nc(SCC(=O)NCc3ccccc3)nc(=O)n2c1,x,10,-11,-16,-19%,u
S=C(Nc1ccc(Cl)cc1)Nc1cccc2cnccc12,1%,u,-14,u,u,23µM*
COc1ccc(CNCC(O)(c2ccccc2)c2ccc(F)cc2)cc1 (configuration not stated),x,22,-13,-89*,21µM*,15µM*
CCn1nc(C)cc1C(=O)NC1CC(C)(C)Cc2c1cnn2-c1cccc(F)c1 (configuration not stated),1%,18,2,i,21µM*,16µM*
O=C(COC(=O)c1cc[n+]([O-])cc1)Nc1ccc(Cl)cc1Cl,1%,4,-13,11,-12%,-10%
CCOC(=O)c1c(/N=C/c2cc([N+](=O)[O-])ccc2O)sc(C)c1C,4%,1,-5,17,-3%,-1%
O=[N+]([O-])c1cccc(COc2ccccc2CO)c1,2%,-22,1,5,-20%,u
COc1cc(C=O)ccc1OCCCOc1ccccc1C(=O)O,-9%,-55*,4,4,-1%,3%
COc1ccc(C)cc1/C=C/C(=O)N1CCN(S(=O)(=O)c2cccs2)CC1,0%,43,-1,-10,21µM*,u

# Assay outcomes: PubChem, National Center for Advancing Translational Sciences (NCATS)
